The record followed here is PubChem BioAssay AID504863 (Sanford-Burnham Center for Chemical Genomics, 2011).

Structures are written as SMILES. Some of the results follow. Values without a mark were called inactive. Calls of active or inactive are those of the source.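 Rule for the calls: active = inhibition averaging 50% or more, tested at 20 µM; inactive = the rest.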

The test system of the experiment is diaphorase (Clostridium kluyveri). The experiment in a line: C. kluyveri diaphorase inhibition, resazurin coupling – biochemical, fluorescence intensity, 30 µM NADPH, counter-screen for P. falciparum G6PD inhibitor project, confirmation (AID 504863).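 Note: 0% = DMSO with enzyme and 100% = DMSO wells lacking diaphorase.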 Particulars: Diaphorase/resazurin coupled assay, resorufin fluorescence, at 20 µM, hits give high values.
On to `O=C(Nc1nnc(S(=O)(=O)N2CCOCC2)s1)c1cccc(Br)c1`, for which the inhibition was 48.1%.
As for `COc1ccc2c(c1)c(=Cc1ccc(N(C)C)cc1)c1cc(-c3ccccc3)[n+](C)n12`, the inhibition is 15.6%.
With `COc1ccc(OCc2nnc3n2N=C(c2ccccc2)C(CC(=O)O)S3)cc1` (stereo not given), the inhibition is 1.64%.
`CCN1CCCC1CNC(=O)c1ccc2c(c1)NC(=O)/C(=C\c1ccccc1F)S2` (stereo not given): the inhibition is -9.58%.
Take `COc1c(O)ccc2c1CN1CCc3cc4c(cc3C1C2)OCO4` (stereo not given): the inhibition was 8.58%.
With `O=C(Nc1nnc(S(=O)(=O)N2CCCCCC2)s1)c1cccc(Br)c1`, the inhibition was 41.6%.
Regarding `O=C1/C(=C\c2ccc([N+](=O)[O-])cc2)CS(=O)(=O)C/C1=C/c1ccc([N+](=O)[O-])cc1`, the inhibition is -12.8%.
As for `O=C1C=CC(=O)N1c1ccc(N2CCCCC2)cc1`, the inhibition is -16.6%.
In the case of `CCOC(=O)C1=C(c2ccc(OC)cc2)C(=O)c2ccccc2C1=O`, the inhibition is 85.7% (active).
With `O=C(Nc1nc(-c2ccncc2)cs1)C1COc2ccccc2O1` (stereo not given), the inhibition was -24.7%.
In the case of `Cc1ccc(NC(=O)Cn2sc3ccccc3c2=O)cc1`, the inhibition was 11.3%.
With `Cn1c(-c2sccc2OCc2cccc(C(F)(F)F)c2)n[nH]c1=S`, the inhibition was 10.1%.
The value for `CCOc1ccccc1/C=N/NC(=O)CNC(=O)COc1ccccc1` was 88.1% (active).
The value for `COc1ccc(CCn2c(NN=C3CCCC3)nc3c2c(=O)[nH]c(=O)n3C)cc1` was -4.07%.
`O=[N+]([O-])c1c(NCCO)cc(Sc2nc3ccccc3s2)c2nonc12`: the inhibition was 0.96%.
